PubChem BioAssay (NCATS)
Results filed as inconclusive are left out. A call without a number means that no potency is given here. More than one record can exist for a structure, and the calls need not agree. Active and inactive are the calls of the source. Unless noted, calls follow the shape of the dose curve; as a rule, active = well fitted curve in the direction sought with a large enough effect; inconclusive = small, poorly fitted or top-dose-only effect, or another doubt; inactive = no such curve, though single readings can be large; an effect the other way counts as inactive or inconclusive.

What was measured:
[1] = molecular target: Glutathione peroxidase 1 (Homo sapiens) (UniProt P07203); experiment: Primary qHTS Assay for Inhibitors of Recombinant Selenoprotein Glutathione Peroxidase 1 (GPX1) (AID 1845191); also: nearly all actives have a fitted effect of over 65% in size; also: potency is read from the fitted curve at half-maximal effect
In short: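 GR-coupled readout: NADPH consumption tracked by fluorescence, ex 340/em 450 nm, at t=0 and after 15 min at RT. Final mix 10 nM GPX1, 1 mM GSH, 0.5 mM CHP, 0.5 mM NADPH, 100 nM GR, 0.01% BSA, following 30 min enzyme–compound preincubation.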

[2] = NCATS anti-infectives library activity on HEK293 viability as a counter-qHTS vs the C. elegans viability qHTS (AID 1745854);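 also: HEK293 cells exposed to compounds for 24 hr before the viability read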; also: potency is read from the fitted curve at half-maximal effect
In short: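 Counter-screen for cytotoxicity: HEK293, 24 hr, 37C, compounds up to 41.7 uM final (a dilution series, 1:5). Readout CellTiter-Glo luminescence, 10 min RT. Digitonin control, 83.3 uM final.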

[3] = molecular target: Luciferin 4-monooxygenase (Photinus pyralis) (UniProt P08659); experiment: Primary firefly luciferase (FLuc) qHTS assay for identification of artifact compounds. (AID 1845220); settings: outcome: dose series up to 54.1 µM; also: nearly all actives have a fitted effect of over 60% in size
In short: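 Titrated compounds were incubated 15 min at RT, protected from light, with luciferin and ATP at 10 uM; reaction started with 10 nM FLuc, luminescence imaged at 5 min, and concentration-response fitted by Hill equation.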

[4] = Primary fluorescence-based thiol-reactive (MSTI) qHTS assay for identification of artifact compounds. (AID 1845221);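 also: thiol-reactive compounds lower the probe fluorescence signal; nearly all actives have a fitted effect of over 65% in size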
In short: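 Reactivity toward the thiol probe MSTI (4 uM) is scored by fluorescence at Ex/Em 525/598 nm after 1 h at room temperature. Acetyl-MSTI and MSTI define the activity scale.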

[5] = system: Nanoluciferase (engineered Oplophorus gracilirostris luciferase); experiment: Primary Nanoluciferase (NLuc) qHTS assay for identification of artifact compounds. (AID 1845222);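 also: NLuc secreted into diluted conditioned medium of S16 cells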
In short: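 qHTS format, against NLuc in S16 cell-conditioned medium. Nano-Glo substrate 1:100 was added after 15 min at room temperature. Luminescence was taken after a further 5 min.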

[6] = molecular target: Phospholipid hydroperoxide glutathione peroxidase GPX4 (Homo sapiens) (UniProt P36969); experiment: Primary qHTS Assay for Inhibitors of Recombinant Selenoprotein Glutathione Peroxidase 4 (GPX4) (AID 1845192); also: nearly all actives have a fitted effect of over 65% in size
In short: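 Steps: GPX4 plus compound, 30 min RT; add GR/GSH/NADPH master mix; start with cumene hydroperoxide; read 340/450 nm fluorescence at 0 and 15 min. Finals were 200 nM GPX4, 1 mM GSH, 0.5 mM CHP, 0.5 mM NADPH, 100 nM GR.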

[7] = molecular target: Rap guanine nucleotide exchange factor 3 (Homo sapiens) (UniProt O95398); experiment: Confirmatory qHTS for antagonist of cAMP-regulated guanine nucleotide exchange factor 3 (EPAC1) (AID 1645880); also: nearly all actives have a fitted effect of over 55% in size
In short: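 Released BODIPY-GDP fluoresces less than Rap1-bound BODIPY-GDP; the signal is followed at 480/540 nm at 5-min intervals over 30 min, after 5 min at room temperature. Reactions contain 100 nM EPAC1, 250 nM RAP1B-BODIPY-GDP and 50 uM GDP; results are normalized to ATA and DMSO.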

[8] = molecular target: Rap guanine nucleotide exchange factor 3 (Homo sapiens) (UniProt O95398); experiment: Confirmatory qHTS for agonist of cAMP-regulated guanine nucleotide exchange factor 3 (EPAC1) (AID 1645881);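 also: EPAC1 catalysed release of BODIPY-GDP from Rap1B seen as fluorescence loss; nearly all actives have a fitted effect of over 75% in size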
[9] = molecular target: Rap guanine nucleotide exchange factor 4 (Homo sapiens) (UniProt Q8WZA2); experiment: Confirmatory qHTS for agonist of cAMP-regulated guanine nucleotide exchange factor 4 (EPAC2) (AID 1645884);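 also: nucleotide exchange releases bodipy-GDP from Rap1 and this lowers its fluorescence; nearly all actives have a fitted effect of over 65% in size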
[10] = molecular target: Rap guanine nucleotide exchange factor 4 (Homo sapiens) (UniProt Q8WZA2); experiment: Confirmatory qHTS for antagonist of cAMP-regulated guanine nucleotide exchange factor 4 (EPAC2) (AID 1645885); also: nearly all actives have a fitted effect of over 25% in size
[11] = molecular target: Catechol O-methyltransferase (Homo sapiens) (UniProt P21964); experiment: Confirmatory Screen for Target Class Profiling of Small Molecule Inhibitors of Methyltransferases (AID 1745852; calls by dose curve; also: potency is read from the fitted curve at half-maximal effect); settings: MTase-Glo luminescence, SAH detection, recombinant enzyme; measured here: COMT max response; stronger effect = lower value
[12] = molecular target: Guanidinoacetate N-methyltransferase (Homo sapiens) (UniProt Q14353); experiment: as above; settings: MTase-Glo luminescence, SAH detection, recombinant enzyme; activity change, negative = inhibition: at 57.3 µM (top of the series)
[13] = molecular target: Nicotinamide N-methyltransferase (Homo sapiens) (UniProt P40261); experiment: as above; settings: MTase-Glo luminescence, SAH detection, recombinant enzyme; measured here: NNMT max response; stronger effect = lower value
[14] = molecular target: Phenylethanolamine N-methyltransferase (Homo sapiens) (UniProt P11086); experiment: as above; settings: MTase-Glo luminescence, SAH detection, recombinant enzyme; measured here: PNMT max response; stronger effect = lower value
[15] = Viability counterscreen for antagonist of constitutive androstane receptor (CAR) against the NCATS DSHEA and TCM libraries (AID 1794837);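 also: compound exposure lasted 24 h before viability reading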
In short: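 HepG2-CYP2B6-hCAR cells (2,500/well) were allowed to attach for 5 h, then exposed to compounds with 48 uM CITCO for 24 h at 37C. Viability was read by CellTiter-Fluor fluorescence after 1 h.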

[16] = Viability counterscreen for agonist of constitutive androstane receptor (CAR) against the NCATS DSHEA and TCM libraries (AID 1794838)
In short: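 HepG2-CYP2B6-hCAR cells (2,500/well) attached 5 h, then got compounds plus 0.75 uM PK11195 final. After 24 h at 37C, viability read by CellTiter-Fluor fluorescence (Ex/Em 405/540 nm).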

[17] = molecular target: Nuclear receptor subfamily 1 group I member 3 (Homo sapiens) (UniProt Q14994); experiment: Primary qHTS for agonist of constitutive androstane receptor (CAR) against the NCATS DSHEA and TCM libraries (AID 1794839);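 also: HepG2 cells expressing human CAR with a CYP2B6 reporter plus PK11195 antagonist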
In short: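 HepG2-CYP2B6-hCAR cells (2,500/well) were attached for 5 h, then treated for 24 h at 37 °C with compounds plus 0.75 µM PK11195. Luciferase luminescence (ONE-Glo) was read, with CellTiter-Fluor viability (Ex/Em 405/540 nm).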

[18] = HepG2 viability counterscreen (readout 2: ATP content) against the NCATS DSHEA and TCM libraries (AID 1794840);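 also: HepG2 cells exposed to substances for about 24 h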
In short: (§1)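 HepG2 cells (1,000 cells/well) attached ~4 h, then treated ~24 h at 37C with substances. Protease activity read by GF-AFC (25 uM final, 30 min, Ex/Em 380/510 nm); ATP content then by CellTiter-Glo luminescence.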

[19] = HepG2 viability counterscreen (readout 1: protease activity) against the NCATS DSHEA and TCM libraries (AID 1794841);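 also: cells exposed to compounds for about 24 h before the protease read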
In short: as §1

[20] = NCATS anti-infectives library activity on the primary C. elegans qHTS viability assay (AID 1745855; calls by dose curve); settings: C. elegans worm area imaging, day 7; at 41.8 µM (top of the series)
In short: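 GFP read-out by 488 nm laser cytometry at day 0, 3 and 7, gated on object perimeter, area and peak intensity, scored viability of PE254-GFP-FLuc worms exposed to compound in S medium with bacterial capsules at 21 °C.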

Chain of Rap guanine nucleotide exchange factor 4 (Homo sapiens) (Q8WZA2 whole entry, looked up): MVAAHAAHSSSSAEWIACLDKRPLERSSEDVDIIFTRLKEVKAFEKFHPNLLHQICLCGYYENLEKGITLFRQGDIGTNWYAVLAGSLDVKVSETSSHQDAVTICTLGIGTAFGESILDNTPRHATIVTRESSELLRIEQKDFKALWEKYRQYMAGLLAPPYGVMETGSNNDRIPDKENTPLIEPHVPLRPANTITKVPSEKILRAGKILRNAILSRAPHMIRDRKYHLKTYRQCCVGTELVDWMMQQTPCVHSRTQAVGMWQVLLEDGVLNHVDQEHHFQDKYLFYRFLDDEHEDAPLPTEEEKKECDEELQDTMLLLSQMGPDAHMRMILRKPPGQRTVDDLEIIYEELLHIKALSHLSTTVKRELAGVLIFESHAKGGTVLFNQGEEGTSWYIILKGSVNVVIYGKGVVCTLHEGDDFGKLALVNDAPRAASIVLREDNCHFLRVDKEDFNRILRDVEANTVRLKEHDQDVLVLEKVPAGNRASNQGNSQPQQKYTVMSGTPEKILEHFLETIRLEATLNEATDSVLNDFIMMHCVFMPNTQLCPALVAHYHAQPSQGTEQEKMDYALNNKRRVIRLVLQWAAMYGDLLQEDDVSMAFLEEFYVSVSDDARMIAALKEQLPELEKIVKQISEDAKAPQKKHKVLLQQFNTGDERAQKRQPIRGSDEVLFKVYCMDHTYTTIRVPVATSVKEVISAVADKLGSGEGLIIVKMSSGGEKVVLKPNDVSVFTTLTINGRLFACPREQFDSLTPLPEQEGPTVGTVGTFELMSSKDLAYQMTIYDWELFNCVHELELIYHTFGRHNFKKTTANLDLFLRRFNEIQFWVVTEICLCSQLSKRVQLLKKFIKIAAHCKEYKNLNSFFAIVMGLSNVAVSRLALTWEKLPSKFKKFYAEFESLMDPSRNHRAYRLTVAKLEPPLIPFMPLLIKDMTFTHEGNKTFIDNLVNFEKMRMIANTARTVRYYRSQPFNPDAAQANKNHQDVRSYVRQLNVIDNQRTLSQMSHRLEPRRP
Chain of Nicotinamide N-methyltransferase (Homo sapiens) (P40261 whole entry, looked up): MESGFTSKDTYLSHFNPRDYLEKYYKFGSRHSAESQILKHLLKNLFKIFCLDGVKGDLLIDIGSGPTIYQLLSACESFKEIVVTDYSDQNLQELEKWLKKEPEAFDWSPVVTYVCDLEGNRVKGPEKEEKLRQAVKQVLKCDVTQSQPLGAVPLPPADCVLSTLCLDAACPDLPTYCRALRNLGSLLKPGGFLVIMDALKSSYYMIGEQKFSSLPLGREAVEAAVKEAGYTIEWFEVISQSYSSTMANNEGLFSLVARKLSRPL
Chain of Phenylethanolamine N-methyltransferase (Homo sapiens) (P11086 whole entry, looked up): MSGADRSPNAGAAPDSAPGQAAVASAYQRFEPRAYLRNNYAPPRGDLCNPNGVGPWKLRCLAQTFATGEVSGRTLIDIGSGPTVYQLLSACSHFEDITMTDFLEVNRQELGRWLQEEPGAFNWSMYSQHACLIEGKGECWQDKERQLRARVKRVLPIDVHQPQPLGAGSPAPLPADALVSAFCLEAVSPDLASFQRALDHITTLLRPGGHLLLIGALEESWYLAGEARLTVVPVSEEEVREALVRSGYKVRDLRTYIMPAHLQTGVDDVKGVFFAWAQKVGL
Chain of Glutathione peroxidase 1 (Homo sapiens) (P07203 whole entry, looked up): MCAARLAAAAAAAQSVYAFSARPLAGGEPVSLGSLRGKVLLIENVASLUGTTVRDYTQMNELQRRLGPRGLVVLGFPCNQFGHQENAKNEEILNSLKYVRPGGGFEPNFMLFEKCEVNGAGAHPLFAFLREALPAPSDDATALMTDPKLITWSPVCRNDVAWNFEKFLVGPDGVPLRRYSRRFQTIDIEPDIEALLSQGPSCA
Chain of Catechol O-methyltransferase (Homo sapiens) (P21964 whole entry, looked up): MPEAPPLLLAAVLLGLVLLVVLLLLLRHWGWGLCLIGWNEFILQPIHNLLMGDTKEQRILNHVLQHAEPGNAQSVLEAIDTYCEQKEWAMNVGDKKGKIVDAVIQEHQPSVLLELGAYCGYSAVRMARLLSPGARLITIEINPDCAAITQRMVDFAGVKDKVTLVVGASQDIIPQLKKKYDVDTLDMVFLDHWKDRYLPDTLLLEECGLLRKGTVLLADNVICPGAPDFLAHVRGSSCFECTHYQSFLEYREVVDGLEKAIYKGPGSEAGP
Chain of Rap guanine nucleotide exchange factor 3 (Homo sapiens) (O95398 whole entry, looked up): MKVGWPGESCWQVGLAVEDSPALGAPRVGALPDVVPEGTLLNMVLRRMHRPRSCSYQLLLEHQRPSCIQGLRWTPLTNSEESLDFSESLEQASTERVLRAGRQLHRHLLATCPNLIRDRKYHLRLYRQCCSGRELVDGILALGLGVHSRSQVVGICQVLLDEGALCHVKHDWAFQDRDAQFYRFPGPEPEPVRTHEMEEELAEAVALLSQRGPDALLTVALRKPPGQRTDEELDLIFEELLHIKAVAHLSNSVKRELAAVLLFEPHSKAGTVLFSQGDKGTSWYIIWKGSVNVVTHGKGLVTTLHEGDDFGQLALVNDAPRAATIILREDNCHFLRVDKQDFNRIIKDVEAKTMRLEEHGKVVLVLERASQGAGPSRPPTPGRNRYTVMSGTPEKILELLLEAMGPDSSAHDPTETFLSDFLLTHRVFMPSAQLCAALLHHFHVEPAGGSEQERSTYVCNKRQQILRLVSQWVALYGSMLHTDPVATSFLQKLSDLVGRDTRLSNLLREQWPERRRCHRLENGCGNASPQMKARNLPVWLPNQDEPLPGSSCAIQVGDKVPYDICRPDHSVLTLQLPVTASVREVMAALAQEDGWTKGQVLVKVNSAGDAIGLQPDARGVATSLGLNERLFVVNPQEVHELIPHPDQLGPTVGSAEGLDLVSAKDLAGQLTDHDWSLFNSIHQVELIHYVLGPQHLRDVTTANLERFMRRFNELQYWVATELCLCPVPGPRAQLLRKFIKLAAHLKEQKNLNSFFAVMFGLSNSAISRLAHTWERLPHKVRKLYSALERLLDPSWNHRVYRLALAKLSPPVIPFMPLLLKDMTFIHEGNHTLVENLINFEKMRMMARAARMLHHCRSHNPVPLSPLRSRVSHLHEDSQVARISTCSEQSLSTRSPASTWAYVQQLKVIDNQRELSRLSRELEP
Chain of Phospholipid hydroperoxide glutathione peroxidase GPX4 (Homo sapiens) (P36969 whole entry, looked up): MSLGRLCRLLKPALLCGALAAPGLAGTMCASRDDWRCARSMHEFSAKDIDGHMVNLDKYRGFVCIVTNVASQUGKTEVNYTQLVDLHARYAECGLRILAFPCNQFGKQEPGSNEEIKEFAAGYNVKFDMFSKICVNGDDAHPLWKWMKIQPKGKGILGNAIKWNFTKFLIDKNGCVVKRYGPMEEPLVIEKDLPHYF
Chain of Nuclear receptor subfamily 1 group I member 3 (Homo sapiens) (Q14994 whole entry, looked up): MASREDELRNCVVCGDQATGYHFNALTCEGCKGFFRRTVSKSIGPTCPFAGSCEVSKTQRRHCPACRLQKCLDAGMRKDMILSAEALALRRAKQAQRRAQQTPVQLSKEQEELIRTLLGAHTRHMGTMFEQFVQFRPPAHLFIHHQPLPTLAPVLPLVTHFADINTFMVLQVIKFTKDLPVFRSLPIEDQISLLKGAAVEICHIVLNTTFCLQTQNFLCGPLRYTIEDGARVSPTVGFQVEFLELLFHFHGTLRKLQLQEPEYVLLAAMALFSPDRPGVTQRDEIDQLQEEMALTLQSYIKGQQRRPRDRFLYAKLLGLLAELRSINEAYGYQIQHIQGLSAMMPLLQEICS

SMILES: CC1=C(C(=O)O)N2C(=O)[C@@H](NC(=O)C(N)c3ccccc3)[C@H]2SC1 (stereo partly drawn)
- Potency [1]: inactive

SMILES: C1CCC(C(CC2CCCCN2)C2CCCCC2)CC1 (stereo not drawn)
- Potency [2]: 15.8 µM (active)
- Potency [1]: inactive

SMILES: O=P(O)(O)C(O)(Cc1cccnc1)P(=O)(O)O
- Potency [2]: inactive
- Potency [1]: inactive
- activity change, negative = inhibition [3]: -16.9% [at 6.45 µM] (inactive)
- outcome [3]: inactive
- Potency [4]: inactive
- outcome [5]: inactive

SMILES: NCCCC(O)(P(=O)(O)O)P(=O)(O)O
- Potency [1]: inactive

SMILES: Cc1oc(=O)oc1CN1CCN(c2cc3c(cc2F)c(=O)c(C(=O)O)c2n3C(C)S2)CC1 (stereo not drawn)
- Potency [2]: inactive
- Potency [1]: inactive
- Potency [6]: inactive

SMILES: COc1nc(N)nc2c1ncn2[C@@H]1O[C@H](CO)[C@@H](O)[C@@H]1O
- Potency [1]: inactive

SMILES: O=S(=O)(c1cccc2cnccc12)N1CCCNCC1
- Potency [2]: inactive
- Potency [1]: inactive
- Potency [6]: inactive

SMILES: Nc1nc(=S)c2[nH]cnc2[nH]1
- Potency [2]: 3.55 µM (active)
- Potency [1]: inactive
- Potency [6]: inactive

SMILES: CN(C)CCc1c[nH]c2ccc(C[C@H]3COC(=O)N3)cc12
- outcome [7]: inactive
- outcome [8]: inactive
- outcome [9]: inactive
- outcome [10]: inactive
- Potency [1]: inactive
- outcome [3]: inactive
- Potency [4]: inactive
- outcome [5]: inactive

SMILES: CCN[C@H]1C[C@H](C)S(=O)(=O)c2sc(S(N)(=O)=O)cc21
- Potency [2]: inactive
- Potency [1]: inactive
- Potency [6]: inactive

SMILES: CC(C)(Sc1cc(C(C)(C)C)c(O)c(C(C)(C)C)c1)Sc1cc(C(C)(C)C)c(O)c(C(C)(C)C)c1
- Potency [2]: inactive
- Potency [1]: inactive
- Potency [6]: inactive

SMILES: CCn1cc(C(=O)O)c(=O)c2cc(F)c(N3CCNCC3)nc21
- Potency [1]: inactive

SMILES: NS(=O)(=O)c1cc2c(cc1Cl)NC(C(Cl)Cl)NS2(=O)=O (stereo not drawn)
- Potency [1]: inactive

SMILES: CNS(=O)(=O)CCc1ccc2[nH]cc(C3CCN(C)CC3)c2c1
- activity [11]: -4.91%
- activity change, negative = inhibition [12]: 2.91%
- activity [13]: -12.2%
- activity [14]: -2.32%
- Potency [1]: inactive
- outcome [3]: inactive
- Potency [4]: inactive
- outcome [5]: inactive

SMILES: Clc1ccccc1CN1CCc2sccc2C1
- Potency [2]: inactive
- Potency [1]: inactive
- Potency [6]: inactive

SMILES: NNC(=O)c1ccncc1
- outcome [15]: inactive
- outcome [16]: inactive
- outcome [17]: inactive
- outcome [18]: inactive
- outcome [19]: inactive
- Potency [1]: inactive

SMILES: Cc1ccnc2c1NC(=O)c1cccnc1N2C1CC1
- Potency [2]: inactive
- Potency [1]: inactive
- Potency [6]: inactive

SMILES: CC(=O)Oc1ccccc1C(=O)Nc1ncc([N+](=O)[O-])s1
- Potency [2]: inactive
- Potency [1]: inactive
- Potency [6]: inactive

SMILES: NC(=O)c1cccc(N)c1
- Potency [2]: inactive
- Potency [1]: inactive

SMILES: CC(C)C1CCC(C(=O)N[C@H](Cc2ccccc2)C(=O)O)CC1 (stereo partly drawn)
- Potency [1]: inactive

SMILES: COc1ccccc1OCC(O)COC(N)=O (stereo not drawn)
- Potency [2]: inactive
- outcome [20]: inactive
- Potency [1]: inactive
- Potency [6]: inactive

SMILES: COc1cc2c(Nc3ccc(Br)cc3F)ncnc2cc1OCC1CCN(C)CC1
- activity [11]: -17.2%
- activity change, negative = inhibition [12]: -2.94%
- activity [13]: -14.2%
- activity [14]: -14.3%
- Potency [1]: inactive
- Potency [6]: inactive
- outcome [3]: inactive
- Potency [4]: inactive
- outcome [5]: inactive

SMILES: Cc1cccc(N(C)C(=S)Oc2ccc3ccccc3c2)c1
- outcome [7]: inactive
- outcome [8]: inactive
- outcome [9]: inactive
- outcome [10]: inactive
- Potency [1]: inactive
- Potency [6]: inactive

SMILES: Cc1nnc(C(=O)NC(C)(C)c2nc(C(=O)NCc3ccc(F)cc3)c(O)c(=O)n2C)o1
- Potency [2]: inactive
- Potency [1]: inactive
- Potency [6]: inactive
- outcome [3]: inactive
- outcome [5]: inactive

SMILES: NC1(c2ccc(-c3nc4ccn5c(=O)[nH]nc5c4cc3-c3ccccc3)cc2)CCC1
- activity [11]: -9.12%
- activity change, negative = inhibition [12]: -8.7%
- activity [13]: -25.8%
- activity [14]: -8.08%
- Potency [1]: inactive
- Potency [6]: inactive
- outcome [3]: inactive
- Potency [4]: inactive
- outcome [5]: inactive

SMILES: O=C(N[C@H](CO)[C@H](O)c1ccc([N+](=O)[O-])cc1)C(Cl)Cl
- Potency [2]: inactive
- Potency [1]: inactive
- Potency [6]: inactive

SMILES: CC(C)Cn1cnc2c(N)nc3ccccc3c21
- Potency [2]: inactive
- Potency [1]: inactive
- Potency [6]: inactive

SMILES: COC(=O)Nc1nc2ccc(Sc3ccccc3)cc2[nH]1
- Potency [1]: inactive

SMILES: O=C(O)c1cccnc1
- outcome [15]: inactive
- outcome [16]: inactive
- outcome [17]: inactive
- outcome [18]: inactive
- outcome [19]: inactive
- Potency [1]: inactive
- Potency [6]: inactive

SMILES: CC(N)C12CC3CC(CC(C3)C1)C2 (stereo not drawn)
- Potency [2]: inactive
- Potency [1]: 6.4 µM (active) and inactive
- Potency [6]: inactive

SMILES: Oc1c(Cl)cc(Cl)c2cccnc12
- Potency [1]: inactive

SMILES: CCOC(=O)c1ccc(OC(=O)CCCCCN=C(N)N)cc1
- Potency [2]: inactive
- Potency [1]: inactive

SMILES: COc1cnc(NS(=O)(=O)c2ccc(N)cc2)nc1
- Potency [1]: inactive

SMILES: COc1ccc2cc3[n+](cc2c1OC)CCc1cc2c(cc1-3)OCO2
- outcome [15]: inactive
- outcome [16]: inactive
- outcome [18]: inactive
- outcome [19]: inactive
- Potency [1]: inactive
- Potency [6]: inactive

SMILES: CC(C)(C)C(=O)OCOP(=O)(COCCn1cnc2c(N)ncnc21)OCOC(=O)C(C)(C)C
- outcome [20]: inactive
- Potency [1]: inactive

SMILES: COc1cc2ncnc(Nc3cccc(Cl)c3)c2cc1OC
- activity [11]: -45.8%
- Potency [12]: 30.4 µM (active)
- activity [13]: -29.1%
- activity [14]: -45.8%
- Potency [1]: inactive
- Potency [6]: inactive
- outcome [3]: inactive
- Potency [4]: inactive
- outcome [5]: inactive
